# Among all 2,200 compounds or so, about 1,400 (64%) were called active. The set was probably picked from earlier hits. Not all results are given here. Values without a mark were called inactive.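 How the source made its calls: active means luminescence in either replicate above plate mean of wells with a partly effective reference agonist dose plus 3 SD; inactive means the rest.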
# Assay: isoproterenol-driven CRE-luciferase response modulation in HEK293 cells, confirmation, counter-screen for D1 allosteric modulator project, cell-based, secondary assay 2, luminescence (AID 647);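 further: isoproterenol raises cAMP through native beta-adrenoceptor Gs so signal bypasses D1; raw luminescence counts from the Envision reader with one value per duplicate well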
# Details: isoproterenol EC30 counter-screen, at 10 µM, hits give high values
row,Structure (SMILES),luminescence
1,COc1ccc(CCN(C)C(=O)C2CCCN(Cc3ccc(OC)c(OC)c3)C2)cc1OC (stereo unspecified),2610
2,COc1ccc(-c2cc(C(F)(F)F)nc(S(C)(=O)=O)n2)cc1OC,4780 (active)
3,CCC(=O)NC(=Nc1nc2ccccc2s1)NC(=O)CC,3180
4,CCOC(=O)c1c(NC(=O)CSc2nnc(CN3CCOCC3)n2C)sc2c1CCCC2,2880
5,COc1ncnc2c1N=C1CC(C)(C)CC(N)=C1S2,2960
6,Cn1c(/C(C#N)=C2/CCCCCN2)nc2ccccc21,3990 (active)
7,CCCCNc1nc2ccccc2nc1NS(=O)(=O)c1cccs1,3780 (active)
8,O=c1cc(-c2ccccc2)nc(N2CCCCC2)[nH]1,3010
9,CCOc1ccc2c(c1)cc(CN(C(=O)CC)C1CCCCC1)c1nnnn12,3880 (active)
10,CCOC(=O)c1cc2n(c1C)-c1ccccc1C2=O,3830 (active)
11,Cn1c(=O)c2cn(-c3cccc4ccccc34)cc2n(C)c1=O,3300 (active)
12,CCCS(=O)(=O)N1CCC(C(=O)NCCc2ccc(OC)c(OC)c2)CC1,2720
13,C/C(=C\C(=O)c1ccccc1)Nc1cccc(O)c1,2540
14,CCOc1ccccc1C1CC(c2ccccc2)Nc2nc(N)nn21 (stereo unspecified),3190
15,CC1CCN(c2oc(-c3ccccc3F)nc2C#N)CC1,3380 (active)
16,COC(=O)[C@H](C(C)C)n1c(C)c(C(C)=O)c(C(C)=O)c1C,2600
17,CCc1ccc2oc(=O)cc(CN3CCCCC3C)c2c1 (stereo unspecified),3040 (active)
18,CCOC(=O)/C=c1\s/c(=C\c2ccccc2OC)c(=O)n1CC(=O)N1CCOCC1,3580 (active)
19,CCn1ncc(C2=NOC(C(=O)Nc3ccccc3C(=O)OC)C2)c1C (stereo unspecified),5220 (active)
20,COc1ccc(-c2n[nH]c(C)c2-c2ccc(OC)c(OC)c2)c(O)c1,3290 (active)
21,COc1ccc(-c2nn3c(-c4ccccc4)nnc3s2)cc1OC,8440 (active)

row,Structure (SMILES),luminescence
1,CC1Oc2ccccc2N(Cc2cccnc2)C1=O (stereo unspecified),2840 (active)
2,COC(=O)c1ccccc1NC(=O)C1CCN(S(=O)(=O)c2cc(OC)ccc2OC)CC1,3570 (active)
3,COc1ccc(S(=O)(=O)N(C)CC(=O)Nc2ccc3c(c2)OCCO3)cc1OC,3480 (active)
4,CCOC(=O)c1cc(C)sc1NC(=O)C1CCC1,4600 (active)
5,Cc1nn(-c2ccccc2)c2c1C(=O)NC(=O)C(C)(C)C2,3700 (active)
6,CCOc1ccc(Cn2c(SCCCCC#N)nc3c2c(=O)n(C)c(=O)n3C)cc1OCC,5750 (active)
7,CC(C)C1C2=C(CC(C)(C)CC2=O)ON1c1ccccc1 (stereo unspecified),3320
8,N#Cc1nc(N)nc(N(c2ccccc2)c2ccccc2)n1,2880
9,CC1CCN(c2nc3c(c(=O)[nH]c(=O)n3C)n2CCCc2ccccc2)CC1,5160 (active)
10,COc1ccc(-n2c(Cc3cccn3C)nnc2SCC(=O)Nc2cc(C)cc(C)c2)cc1,2370
11,CCOC(=O)c1c(NC(=O)CSc2nnc(Cc3csc(N)n3)n2C)sc(C)c1C,2440
12,c1ccc(-c2nnc3n2NC(c2ccc4c(c2)OCO4)S3)cc1 (stereo unspecified),3680 (active)
13,CN1CCN(CC(O)COCc2ccc3c(c2)OCO3)CC1 (stereo unspecified),5380
14,Cn1c(=O)c2[nH]c(NCC3CCCO3)nc2n(-c2ccccc2)c1=O (stereo unspecified),2780
15,Cc1cc(C)c2c(n1)nn1c(-n3ccnc3)cc(C)nc21,3020 (active)
16,Cc1ccc(C2CC(c3cccc(C)c3)n3nc(N)nc3N2)cc1 (stereo unspecified),2800
17,COc1ccc(-c2nnc(SCC(=O)NC3CCCCC3)o2)cc1OC,3200 (active)
18,CCOc1cc(C(=O)N2CCc3cc(OC)c(OC)cc3C2)ccc1OC(F)F,11500 (active)
19,CN(C)c1nc(N)nc(CSc2nnnn2-c2cccc3ccccc23)n1,3420 (active)
20,COc1ccc(-c2nnn(Cc3nc(N)nc(N4CCCCC4)n3)n2)cc1,3650 (active)

# Reference: PubChem BioAssay AID647 (Vanderbilt High Throughput Screening Facility, 2007)
